Sm TGR inh: blocks Schistosoma mansoni thioredoxin glutathione reductase. 360,000 tested, 3% active. purified TGR, DTNB reduction, TNB absorbance 405 nm. Potency, µM (highest dose often 114 µM), for the others: at the highest dose activity change, negative = inhibition, usual class: inhibitors; note: nearly all actives have a fitted effect of over 60% in size
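TGR 20 nM + NADPH 100 uM (dispensed conc.), cpd preinc 15 min RT; start with NADPH (500 uM addition) then DTNB (15 mM addition). Kinetic TNB absorbance, 405 nm filter. Four-parameter Hill fit across titration.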
AmpC inh detg: inhibitors of E. coli AmpC beta-lactamase with detergent. Potency, µM (titrated, usually from 114 µM), for the others: at the top dose activity change, negative = inhibition, usual class: inhibitors. AID 485294. 370,000 tested, 0.041% active. AmpC hydrolysis of nitrocefin, absorbance 480 nm, 0.01% Triton. P00811;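 note: 0% = no-compound wells and -100% = no-enzyme wells; nearly all actives have a fitted effect of over 25% in size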
Target sequence (P00811 whole entry, looked up): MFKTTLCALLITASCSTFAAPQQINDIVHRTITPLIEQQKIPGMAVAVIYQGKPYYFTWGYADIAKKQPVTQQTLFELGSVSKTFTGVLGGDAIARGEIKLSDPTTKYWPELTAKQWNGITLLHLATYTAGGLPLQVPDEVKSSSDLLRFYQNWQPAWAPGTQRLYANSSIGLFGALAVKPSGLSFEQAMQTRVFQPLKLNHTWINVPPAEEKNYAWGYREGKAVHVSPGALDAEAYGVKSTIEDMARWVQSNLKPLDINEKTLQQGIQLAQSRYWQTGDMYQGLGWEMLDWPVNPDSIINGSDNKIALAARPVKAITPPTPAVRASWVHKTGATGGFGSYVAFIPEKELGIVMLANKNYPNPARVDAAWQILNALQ
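AmpC (5.3 nM in the dispensed reagent) in 20 mM phosphate pH 7.0 with 0.01% (detergent screen) or 0.0001% Triton X-100 was preincubated with compounds for 15 min at room temperature. Nitrocefin was then added from an 800 uM solution, and hydrolysis was followed at 480 nm.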
AmpC no deterg: inhibitors of E. coli AmpC beta-lactamase without detergent. P00811. AmpC nitrocefin hydrolysis, absorbance 480 nm, 0.0001% Triton. Potency, µM (highest dose often 57.1 µM), for inactives: at the highest dose activity change, negative = inhibition, actives largely listed as inhibitors. 330,000 tested, 0.52% active. AID 485341;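 note: plate controls were no compound for no effect and no enzyme for full effect; nearly all actives have a fitted effect of over 20% in size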
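20 mM phosphate pH 7.0 + 0.01% (detergent screen) or 0.0001% Triton X-100; 5.3 nM AmpC reagent; cpd preinc 15 min RT; nitrocefin (800 uM stock) to start; A480 q20 s × 4 min; Activity was normalised to no-enzyme and no-compound control wells.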
* = called active by the depositor; u = inconclusive; x = no result given. Hits are enriched below; roughly 3.3% of the tested compounds scored in any of these assays. Calls come from the whole dose curve; as a rule, active = well fitted curve in the direction sought with a large enough effect; inconclusive = small, poorly fitted or top-dose-only effect, or another doubt; inactive = no such curve, though single readings can be large; an effect the other way counts as inactive or inconclusive. Unless noted, % is set by controls: 0 for no effect and ±100 for the full control effect; potency is the fitted concentration of half-maximal effect.

SMILES	Sm TGR inh	AmpC inh detg	AmpC no deterg
CC(C)c1nc(Cl)c(C#N)c2c1CSC(C)(C)C2	-1.9%	-10.5%	-12.6%
COCCn1c(SCC(=O)c2ccc3c(c2)OCCO3)nnc1-c1ccco1	-25.4%	3.7%	-7.9%
CS(=O)(=O)c1ccc(C(=O)Nc2cc(S(C)(=O)=O)ccc2Cl)cc1	-2.4%	-5.2%	-12.4%
COc1ccc(CCN(Cc2nc3ccccc3c(=O)[nH]2)C(=O)c2ccco2)cc1	-13.9%	0.5%	-13.1%
CCOc1ccc(N2C(=O)CC(SCC(=O)O)C2=O)cc1 (configuration not stated)	-7.3%	5.6%	-10.3%
COc1ccc(NC(=O)c2cnn(-c3ccc(C)c(C)c3)c2C2CCNCC2)cc1OC	44.7µM*	4.1%	x
COCC(=O)Nc1cc(C)c2c(=O)oc3ccccc3c2n1	27.4%	4.7%	-18.4%
COc1cccc(CNC(=O)CC2C(=O)NCCN2Cc2ccoc2)c1OC (configuration not stated)	20µM*	4.4%	-0.4%
O=C1CC(N2CCN(Cc3ccccc3)CC2)C(=O)N1c1ccc2c(c1)OCCO2 (configuration not stated)	56.2µM*	-1.1%	-15.5%
COCCn1c(C)cc(O)c(C(c2ccc(F)cc2)N2CCN(c3ccccc3)CC2)c1=O (configuration not stated)	3.16µM*	-0.2%	x
CCOc1ccc(CNC(=O)c2cnc3sc(N(CC)CC)nn3c2=O)cc1	4.4%	17.4%	x
NC(CSCc1ccccc1Cl)C(=O)O (configuration not stated)	15.8µM*	-5.0%	-29.9%
COc1ccc(Cl)cc1NC(=O)c1cnc(N2CCCCC2)c2ccccc12	3.8%	8.3%	x
NC(N)=Nc1ccc2[nH]c3c(c2c1)C[C@@]1(O)[C@H]2Cc4ccc(O)c5c4[C@@]1(CCN2CC1CC1)C3O5 (some centres not stated)	x	x	-7.0%
COc1ccc(S(=O)(=O)N(C)C)cc1NC(=O)Cc1c[nH]c2ccccc12	1.2%	-11.9%	22.4µM*
CCOc1cc(C2C(C(=O)OC)=C(C)NC3=C2C(=O)c2ccccc23)cc(Br)c1OCC (configuration not stated)	2.2%	11.6%	x
Cc1ccc(C2C=C(c3ccccc3OC(F)F)Nc3ncnn32)cc1 (configuration not stated)	u	2.3%	14.8%
Cc1ccc(NC(=O)Cn2ccn(-c3ccccc3)c(=O)c2=O)cc1	4.7%	22.4%	x
CCc1nc(SCC(=O)c2ccccc2)c2ccccc2n1	44.7µM*	1.2%	233.0%
Cc1ccc(NC(=O)COc2coc(CN3c4ccccc4CC3C)cc2=O)c(C)c1 (configuration not stated)	0.5%	-19.1%	-1.2%
CSCC(=O)Nc1cc(C)on1	11.3%	3.6%	-5.3%
Cc1ccc(-n2ncc3c(N4CCC(C)CC4)ncnc32)cc1C	0.0%	6.4%	x
CCC(C)(C)n1nnnc1C(c1cc2ccc(OC)cc2[nH]c1=O)N1CCc2ccccc21 (configuration not stated)	35.5µM*	1.4%	40.7%
CCCSc1cc(NCCOC(C)=O)c([N+](=O)[O-])c2nonc12	-3.0%	u	-8.5%
O=C(NCC(c1cccs1)S(=O)(=O)c1cccs1)c1ccc(F)c(F)c1 (configuration not stated)	u	2.3%	x
SMILES	Sm TGR inh	AmpC inh detg	AmpC no deterg
CC(C)(C)NC(=O)C(c1ccc(O)cc1)N(Cc1ccco1)C(=O)CCC(=O)Nc1ccccn1 (configuration not stated)	-10.2%	-5.4%	-22.9%
COc1ccc(C(C)=O)cc1COC(=O)c1cccnc1Cl	12.6µM*	3.6%	-5.0%
Cc1c(Cl)cccc1N=c1c([N+](=O)[O-])nn(-c2ccccc2)n1O	-11.2%	3.6%	-24.4%
COc1ccc(/C=C/C2=CCN(C)CC2)cc1	31.6µM*	2.9%	-11.4%
Cc1c(C(=O)OCC(C)C)[nH]c2c1C(=O)CC(c1ccco1)C2 (configuration not stated)	u	-8.6%	-22.4%
CNS(=O)(=O)c1cn(CC(=O)N2CCN(c3cc(C)ccc3C)CC2)cc1S(=O)(=O)NC	-1.7%	19.3%	x
COc1cccc(CN2CCC(n3nccc3NC(=O)CCOc3ccccc3)CC2)c1	-2.9%	0.8%	47.2%
Cc1ccc(-c2cc(C(=O)N/N=C/c3ccc([N+](=O)[O-])o3)c3ccccc3n2)o1	39.8µM*	u	-48.7%
COc1ccc(CCN(C)Cc2c(O)ccc3ccccc23)cc1OC	1.41µM*	-2.5%	-7.0%
O=C1CC(=O)N(CCc2ccccc2)C(=O)N1CCc1ccccc1	-4.2%	-1.0%	-38.8%
Cc1ccc(/C=C/C(=O)Nc2ccc(S(N)(=O)=O)cc2)o1	7.94µM*	-2.8%	-32.9%
O=C(NCc1cccs1)c1nn(-c2ccccc2F)nc1CO	-2.1%	21.4%	x
NC(=O)c1nc(Nc2ccccc2)sc1NC(=O)c1ccccc1Br	-3.3%	24.5%	x
CN1C(=O)C2(c3ccccc31)N(c1ccc(Br)cc1)C(=O)CS2(=O)=O (configuration not stated)	9.1%	16.1%	x
CC1Cc2nc(SCC(=O)N3CCN(c4ccccc4)CC3)n(CCc3ccccc3)c(=O)c2S1 (configuration not stated)	-8.4%	-12.2%	3.55µM*
COc1cccc(NS(=O)(=O)c2ccc3[nH]cc(C(=O)N(C)C4CCCCC4)c(=O)c3c2)c1	-6.0%	-1.8%	x
O=C(/C=C/c1ccco1)c1ccccc1O	31.6µM*	4.5%	-28.9%
CC[C@H]1OC(=O)C[C@@H](O)[C@H](C)[C@@H](O[C@@H]2O[C@H](C)C[C@H](N(C)C)[C@H]2O)[C@@H](CC=O)C[C@@H](C)C(=O)C=C[C@]2(C)O[C@H]2[C@@H]1C	u	5.8%	130.2%
CC(=O)N1CCC(N(Cc2ccco2)C(=O)Nc2ccc(C)c(Cl)c2)CC1	5.9%	4.0%	x
COc1ccc(NC(=O)c2ccc(-n3cccn3)c([N+](=O)[O-])c2)cc1	39.8µM*	-13.3%	-30.0%
Cc1nn(C)c(C(=O)Sc2cccc(Cl)c2)c1[N+](=O)[O-]	1.41µM*	2.5%	-25.6%
Cc1cc(C)n(C(=O)CSc2nc3ccccc3o2)n1	-1.7%	28.2µM*	-4.2%
Cc1cc(C(=O)CSc2nnnn2C)c(C)n1CCc1ccc(F)cc1	-3.0%	-17.4%	-2.0%
COc1ccc(OCCCC(=O)OCC(=O)c2ccc3c(c2)NC(=O)CO3)cc1	44.7µM*	-15.5%	-0.8%
Nc1cc(=O)nc(SCC(=O)Nc2ccc(F)cc2)n1CCc1ccccc1	-2.2%	1.4%	x
SMILES	Sm TGR inh	AmpC inh detg	AmpC no deterg
Cc1nc2sc(C(=O)N(C)c3ccccc3)c(NC(=O)c3ccccc3Cl)c2c(C)c1C	8.3%	-2.9%	x
COc1ccc(-c2cc(C(F)F)n3ncc(C(=O)Nc4cc(OC)ccc4OC)c3n2)cc1	0.7%	-7.1%	x
O=C(NCCn1ccc2ccccc21)c1ccc(Cl)cc1	-3.2%	1.5%	x
Cc1cccc(CN2C(=O)c3ccccc3S(=O)(=O)c3ccc(C(=O)NCCC4=CCCCC4)cc32)c1	2.4%	-5.6%	x
COc1ccccc1CCNC(=O)c1ccc(NC(=O)N2CC(C)Sc3ccccc32)cc1 (configuration not stated)	6.2%	-1.4%	x
CCn1c(C(=O)NCc2ccccc2OC)cc2sccc21	-0.3%	3.1%	x
CNC(=S)Nc1ccc([N+](=O)[O-])c(C)c1	39.8µM*	-12.5%	-18.7%
